The values below come from PubChem BioAssay (NCATS).

A number with no mark means an inactive call. Inconclusive results are not listed. Active and inactive are the calls of the source. The call rests on the fitted dose curve; in most records, active means well fitted curve in the direction sought with a large enough effect; inconclusive means small, poorly fitted or top-dose-only effect, or another doubt; inactive means no such curve, though single readings can be large; an effect the other way counts as inactive or inconclusive.

The nature of test [1]: Quantitative High-Throughput drug screen in 47 multiple myeloma cell lines against the NCATS MIPE library collection: SKMM1_PLB cell viability assay (AID 1919863). Further: nearly all actives have a fitted effect of over 35% in size. Further: potency means the concentration at half of the fitted maximal effect. To be noted: SKMM1 myeloma viability, CellTiter-Glo ATP, 48 h; viability: hits give low values. In a few lines: (§1)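 500 cells/well per myeloma line exposed to pinned MIPE 4.0 compounds for 48 h at 37 °C, 5% CO2. Viability read as ATP by CellTiter-Glo luminescence, normalised to DMSO-only (100%) and media-only (0%) wells.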

Test [2] is described as follows: Quantitative High-Throughput drug screen in 47 multiple myeloma cell lines against the NCATS MIPE library collection: XG6_PLB cell viability assay (AID 1919865). Further: nearly all actives have a fitted effect of over 40% in size. Further: potency means the concentration at half of the fitted maximal effect. In a few lines: as §1
Test [3] is described as follows: Quantitative High-Throughput drug screen in 47 multiple myeloma cell lines against the NCATS MIPE library collection: VP6_DJ cell viability assay (AID 1919867). Further: potency means the concentration at half of the fitted maximal effect; nearly all actives have a fitted effect of over 40% in size. The gist of the method:
as §1

Test [4] is described as follows: Quantitative High-Throughput drug screen in 47 multiple myeloma cell lines against the NCATS MIPE library collection: PE2_PLB cell viability assay (AID 1919869). Further: nearly all actives have a fitted effect of over 35% in size. Further: potency means the concentration at half of the fitted maximal effect. The gist of the method: as §1
Test [5] is described as follows: Quantitative High-Throughput drug screen in 47 multiple myeloma cell lines against the NCATS MIPE library collection: PCM6_Riken cell viability assay (AID 1919870). Further: nearly all actives have a fitted effect of over 30% in size. Further: potency means the concentration at half of the fitted maximal effect. In a few lines:
as §1

A short description of test [6]: Quantitative High-Throughput drug screen in 47 multiple myeloma cell lines against the NCATS MIPE library collection: KMS11_JCRBsus cell viability assay (AID 1919873). Further: nearly all actives have a fitted effect of over 50% in size. Further: potency means the concentration at half of the fitted maximal effect. The gist of the method: as §1
Test [7] in a line: Quantitative High-Throughput drug screen in 47 multiple myeloma cell lines against the NCATS MIPE library collection: KMS28BM_JCRB cell viability assay (AID 1919874). Further: nearly all actives have a fitted effect of over 35% in size. Further: potency means the concentration at half of the fitted maximal effect. The gist of the method:
as §1

The nature of test [8]: Quantitative High-Throughput drug screen in 47 multiple myeloma cell lines against the NCATS MIPE library collection: OPM2_DSMZ cell viability assay (AID 1919872). Further: nearly all actives have a fitted effect of over 30% in size. Further: potency means the concentration at half of the fitted maximal effect. In a few lines: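 Relative luminescence from CellTiter-Glo served as the viability signal, referenced to DMSO-treated (100%) and cell-free medium (0%) controls. Treatment lasted 48 hours at 37C with 500 cells per well.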

The nature of test [9]: Quantitative High-Throughput drug screen in 47 multiple myeloma cell lines against the NCATS MIPE library collection: XG1_PLB cell viability assay (AID 1919866). Further: nearly all actives have a fitted effect of over 35% in size. Further: potency means the concentration at half of the fitted maximal effect. In a few lines:
as §1

Test [10] can be described thus: Quantitative High-Throughput drug screen in 47 multiple myeloma cell lines against the NCATS MIPE library collection: RPMI8226_ATCC cell viability assay (AID 1919871). Further: nearly all actives have a fitted effect of over 30% in size. Further: potency means the concentration at half of the fitted maximal effect. The gist of the method: as §1
Test [11] addresses Cytochrome P450 3A4 (Homo sapiens) (UniProt P08684). Put plainly: qHTS for inhibitors of CYP3A4 against the NCATS DSHEA and TCM libraries (AID 1919971).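 Further: on the % scale 0 is the no-effect control and ±100 the full control effect; inhibition lowers luminescence from luciferin made by CYP3A4.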 The gist of the method:
(§2)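 Read-out is luminescence after P450-Glo detection (30 min, RT). Before that: 15 min compound–enzyme preincubation, then 30-45 min reaction with 1x NADPH regeneration solution, substrate concentration isoform-specific.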

In test [12] the target is Cytochrome P450 2D6 (Homo sapiens) (UniProt P10635). Put plainly: qHTS for inhibitors of CYP2D6 against the NCATS DSHEA and TCM libraries (AID 1919972). Further: on the % scale 0 is the no-effect control and ±100 the full control effect. The gist of the method:
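Luminescent P450-Glo read-out of CYP2D6 turnover of a luciferin substrate after NADPH-driven reaction of 30-45 min at room temperature. Compounds were first preincubated 15 min with enzyme at titrated concentrations; quinidine was the intraplate control.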

Test [13] is described as follows: KB-3-1 P-gp reporter qHTS against the NCATS DSHEA and TCM libraries (AID 1919975). Further: 0% is about no effect. In a few lines:
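KB-3-1 parental line, 1536-well qHTS: cells seeded, ~4 h attachment, pintool compound addition, ~72 h at 37C, then CellTiter-Glo, 30 min RT, luminescence. Concentration-response format.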

A short description of test [14]: qHTS Counterscreen for compound interference against the NCATS DSHEA and TCM libraries (AID 1919978).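 Further: compounds preincubated with 1 µM D-luciferin or buffer before detection reagent; % of control where 0% means no effect.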 As to conditions: firefly luciferase detection reagent interference, luminescence. In a few lines:
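Compounds, titrated from 19.5 nM to 39.8 uM final, were pinned onto 1 uM D-luciferin or plain 100 mM potassium phosphate. After 15 min at room temperature, luciferin detection reagent was added for 30 min before the luminescence read.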

The nature of test [15]: Dual reporter qHTS for agonist of Pregnane X Receptor (hPXR) against the NCATS DSHEA and TCM libraries: Fluorescence readout (AID 1920058). Further: 0% is about no effect. The gist of the method:
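HepG2 hPXR-Luc, 2000 cells/well, 5 h attach; cpds ~24 h, 37 °C/5% CO2; CellTiter-Fluor 1 h; fluor. Ex/Em 405/540 nm = viability.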

The target in test [16] is Nuclear receptor subfamily 1 group I member 2 (Homo sapiens) (UniProt O75469). Put plainly: Dual reporter qHTS for agonist of Pregnane X Receptor (hPXR) against the NCATS DSHEA and TCM libraries: Luminescence readout (AID 1920059). Further: 0% is about no effect. The gist of the method:
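hPXR-Luc HepG2 cells, 2000/well in 5% charcoal-stripped FBS medium, attached 5 h, then exposed 24 h at 37C to compounds. Viability by CellTiter-Fluor, then luciferase luminescence with ONE-Glo.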

Test [17] is described as follows: Quantitative High-Throughput drug screen in 47 multiple myeloma cell lines against the NCATS MIPE library collection: UTMC2_PLB cell viability assay (AID 1919868). Further: potency means the concentration at half of the fitted maximal effect; nearly all actives have a fitted effect of over 55% in size. As to conditions: CellTiter-Glo ATP luminescence, 48 h; viability (% of DMSO control): at 45.8 µM (top of the series). In a few lines: as §1
Test [18] addresses Cytochrome P450 2C9 (Homo sapiens) (UniProt P11712). The test is described as follows: qHTS for inhibitors of CYP2C9 against the NCATS DSHEA and TCM libraries (AID 1919973).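 Further: luminogenic pro-luciferin CYP2C9 substrate turned into luciferin with NADPH regeneration; on the % scale 0 is the no-effect control and ±100 the full control effect.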 In a few lines:
as §2

Chain of Cytochrome P450 2D6 (Homo sapiens) (P10635 whole entry, looked up): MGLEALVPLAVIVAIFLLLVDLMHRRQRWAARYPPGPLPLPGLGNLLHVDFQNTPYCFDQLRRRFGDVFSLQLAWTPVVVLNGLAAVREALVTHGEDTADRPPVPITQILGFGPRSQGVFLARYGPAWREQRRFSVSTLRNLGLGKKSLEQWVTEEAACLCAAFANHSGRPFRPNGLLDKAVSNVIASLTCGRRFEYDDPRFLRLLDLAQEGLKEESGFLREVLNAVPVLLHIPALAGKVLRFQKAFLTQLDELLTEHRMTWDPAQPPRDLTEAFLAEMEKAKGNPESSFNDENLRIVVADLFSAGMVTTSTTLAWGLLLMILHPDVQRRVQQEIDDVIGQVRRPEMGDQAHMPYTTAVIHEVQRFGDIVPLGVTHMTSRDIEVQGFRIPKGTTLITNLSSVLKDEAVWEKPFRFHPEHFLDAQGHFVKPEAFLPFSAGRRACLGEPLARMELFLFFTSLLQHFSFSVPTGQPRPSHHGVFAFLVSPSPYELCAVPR
Chain of Cytochrome P450 3A4 (Homo sapiens) (P08684 whole entry, looked up, canonical isoform): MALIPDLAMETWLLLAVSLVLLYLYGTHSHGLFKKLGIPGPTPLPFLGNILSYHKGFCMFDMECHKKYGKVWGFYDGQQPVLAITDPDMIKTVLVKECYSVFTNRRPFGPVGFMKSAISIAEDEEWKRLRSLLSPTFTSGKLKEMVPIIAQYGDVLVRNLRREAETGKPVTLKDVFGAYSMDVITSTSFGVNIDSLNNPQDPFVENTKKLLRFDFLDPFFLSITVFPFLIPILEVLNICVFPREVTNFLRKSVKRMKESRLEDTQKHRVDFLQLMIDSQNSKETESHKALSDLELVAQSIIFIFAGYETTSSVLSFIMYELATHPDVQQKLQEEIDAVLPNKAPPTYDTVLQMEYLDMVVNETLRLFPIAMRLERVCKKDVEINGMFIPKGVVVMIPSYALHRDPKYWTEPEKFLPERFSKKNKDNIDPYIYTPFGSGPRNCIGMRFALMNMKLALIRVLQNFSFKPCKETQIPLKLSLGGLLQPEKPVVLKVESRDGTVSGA
Chain of Nuclear receptor subfamily 1 group I member 2 (Homo sapiens) (O75469 whole entry, looked up): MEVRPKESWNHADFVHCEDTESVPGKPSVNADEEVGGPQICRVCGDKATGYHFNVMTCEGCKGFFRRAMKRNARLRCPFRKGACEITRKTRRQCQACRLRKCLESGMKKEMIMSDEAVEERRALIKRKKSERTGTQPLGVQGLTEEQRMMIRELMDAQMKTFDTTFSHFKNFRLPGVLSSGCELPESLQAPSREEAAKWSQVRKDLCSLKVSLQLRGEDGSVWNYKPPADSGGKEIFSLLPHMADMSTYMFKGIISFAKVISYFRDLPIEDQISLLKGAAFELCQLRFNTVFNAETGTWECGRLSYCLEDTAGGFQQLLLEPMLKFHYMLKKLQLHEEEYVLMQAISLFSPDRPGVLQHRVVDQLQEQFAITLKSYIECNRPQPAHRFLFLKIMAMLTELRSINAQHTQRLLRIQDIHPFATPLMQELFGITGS
Chain of Cytochrome P450 2C9 (Homo sapiens) (P11712 whole entry, looked up): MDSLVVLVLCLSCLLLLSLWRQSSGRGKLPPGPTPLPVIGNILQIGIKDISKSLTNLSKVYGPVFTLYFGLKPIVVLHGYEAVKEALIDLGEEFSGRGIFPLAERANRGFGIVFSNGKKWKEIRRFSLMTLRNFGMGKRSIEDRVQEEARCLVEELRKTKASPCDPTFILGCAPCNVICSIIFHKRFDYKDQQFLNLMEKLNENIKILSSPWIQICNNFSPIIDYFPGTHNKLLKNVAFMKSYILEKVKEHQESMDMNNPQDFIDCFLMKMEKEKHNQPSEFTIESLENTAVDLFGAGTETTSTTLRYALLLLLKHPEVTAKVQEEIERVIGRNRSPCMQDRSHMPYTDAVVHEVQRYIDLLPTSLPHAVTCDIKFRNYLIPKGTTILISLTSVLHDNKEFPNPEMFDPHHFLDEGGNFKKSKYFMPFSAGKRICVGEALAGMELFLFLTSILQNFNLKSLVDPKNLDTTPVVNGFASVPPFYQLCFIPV

`CC=CCC=CCCC(=O)[C@H]1O[C@@H]1C(N)=O`: the Potency is 18.7 µM (active) in test [1]; 18.7 µM (active) in [2]; 23.5 µM (active) in test [3]; 23.5 µM (active) in [4]; 20.9 µM (active) in [5]; 20.9 µM (active) in test [6]. Also, the Potency in [7] is 14.8 µM (active).
As for `CO[C@H]1C[C@@H]2CC[C@@H](C)[C@@](O)(O2)C(=O)C(=O)N2CCCC[C@@H]2C(=O)O[C@H]([C@@H](C)C[C@@H]2CC[C@H](O)[C@H](OC)C2)CC(=O)[C@H](C)C=C(C)[C@@H](O)[C@@H](OC)C(=O)[C@H](C)C[C@H](C)C=CC=CC=C1C`, the viability in [1] is 82.9%. In addition, the Potency entry in [2] and in test [8] was “inactive” each time.
For `O=c1c(-c2ccc(O)cc2)coc2cc(O[C@@H]3O[C@H](CO)[C@H](O)[C@H](O)[C@H]3O)ccc12`, the viability in test [1] is 171%. In addition, the Potency result in test [2], in [9], in [4], in test [5], in test [10] and in test [8] was “inactive” in each case. The Potency result in test [6], in test [7] and in [16] was “inactive” throughout. The result in [11], in test [12], in test [13] and in [15] was inactive. Moreover, the max response in [14] is 1.56%.
For `CN(C)CCC=C1c2ccccc2COc2ccc(CC(=O)O)cc21`, in test [1], the viability is 114%. Moreover, the Potency in test [9] was 20.9 µM (active). Moreover, the Potency result in [4], in test [5], in test [10], in [8], in test [6] and in [7] was “inactive” in each case.
Regarding `CC(C)(C(=O)NCC(F)(F)C(F)(F)F)C(=O)N[C@@H]1C(=O)Nc2ccccc2-c2ccccc21`, the viability in test [1] is 128%. Further, the Potency in test [2] is 16.6 µM (active); in test [9], 10.5 µM (active); in test [4] it was 18.7 µM (active); in [5], 3.32 µM (active). The Potency result in test [10], in [8] and in test [7] was “inactive” in each case.
Regarding `O=C1NC(=O)C(=Cc2ccc3nccnc3c2)S1`, the Potency was 6.45 µM (active) in test [1], 4.57 µM (active) in [3], 3.63 µM (active) in test [17] and 7.24 µM (active) in [7]. Besides, the Potency entry in [8] is “inactive”.
For the compound `Cc1ccn(-c2ccc(-c3ncco3)cc2)c(=O)c1-c1ccc2nc(N)ncc2c1`, the viability in test [1] is 99.5%. Further, the Potency in test [9] is 3.72 µM (active); in [3], 1.66 µM (active); in [4], 4.69 µM (active). Besides, the Potency result in test [10] and in [7] was “inactive” in each case.
For `CC(C)C(=O)Nc1ncc(-c2cc(C(F)F)nn2-c2c(Cl)cccc2Cl)s1`, the Potency in test [1] is 16.6 µM (active); in test [9], 10.5 µM (active); in test [3] it was 18.7 µM (active); in test [17], 20.9 µM (active); in test [4] it was 23.5 µM (active); in [6] it was 11.8 µM (active). In addition, the Potency in test [7] is 11.8 µM (active).
For the compound `COc1cc(O)c2c(c1)C(=O)c1cc(C)cc(O)c1C2=O`, the viability in [1] is 131%. Besides, the Potency result in test [2], in test [9], in [4], in [5], in test [10] and in test [8] was “inactive” throughout. For the same compound, in [16], the Potency result was “inactive”. In addition, the compound was called inactive in test [11], in [12], in test [18], in test [13] and in [15]. The max response in [14] was 1.06%.
For `COc1ccc(-c2oc3c(CC=C(C)C)c(OC4O[C@H](CO)[C@@H](O)[C@H](O)[C@@H]4O)cc(O)c3c(=O)c2OC2O[C@@H](C)[C@H](O)[C@@H](O)[C@@H]2O)cc1` (some centres not stated), the Potency in test [1] is 20.9 µM (active); in [2], 23.5 µM (active); in test [9], 18.7 µM (active); in test [4], 23.5 µM (active); in test [5], 16.6 µM (active); in test [10] it was 20.9 µM (active). The results for the Potency in [8], in test [6] and in test [7] were 23.5 µM (active), 23.5 µM (active) and 16.6 µM (active), respectively.
Consider `O=C1NC(=O)C(=Cc2cccc(C(F)(F)F)c2)S1`, for which the Potency in test [1] is 14.8 µM (active); in test [2], 20.9 µM (active); in [10], 7.43 µM (active). For the same compound, the Potency result in test [8] and in [7] was “inactive” throughout.
